Test [1] is described as follows: qHTS assay to identify small molecule agonists of the vitamin D receptor (VDR) signaling pathway - cell viability counter screen (AID 743224; active = well fitted curve in the direction sought with a large enough effect in the repeat runs; an effect the other way counts as inactive or inconclusive; also: series mostly up to about 63 µM; % is scaled to controls: 0 for no effect and ±100 for the full control effect; nearly all actives have a fitted effect of over 50% in size). Summed up: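 CellTiter-Glo viability readout on VDR-bla cells, measured after 16 h of compound treatment at 37C in the same wells.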
On the technique in general: qHTS replaces the single test concentration by a dilution series.

The nature of test [2]: qHTS assay to identify small molecule antagonists of the vitamin D receptor (VDR) signaling pathway - cell viability counter screen (AID 743225; active = well fitted curve in the direction sought with a large enough effect in the repeat runs; an effect the other way counts as inactive or inconclusive; also: % is scaled to controls: 0 for no effect and ±100 for the full control effect; nearly all actives have a fitted effect of over 50% in size). Summed up: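 Cells (VDR-UAS-bla HEK 293T) are plated, rested 4 h at 37C, dosed with compound and 3 nM final 1-alpha,25-dihydroxy vitamin D3, and incubated 16 h. Viability is taken from CellTiter-Glo luminescence in the reporter wells.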

A short description of test [3]: qHTS assay to identify small molecule agonists of the NFkB signaling pathway (AID 1159509; active = well fitted curve in the direction sought with a large enough effect in the signal ratio in the repeat runs, not every such curve was filed as active; the % refers to the signal ratio; also: series mostly up to about 61 µM; % is scaled to controls: 0 for no effect and ±100 for the full control effect). Summed up: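 Agonist activity was read as beta-lactamase-driven FRET change (460 and 530 nm emission, 405 nm excitation) following 1.5 hr substrate loading at room temperature. Beforehand, ME-180 NFkB-bla reporter cells were treated with compounds for 5 hr at 37 C.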
Test [4] is described as follows: qHTS assay to identify small molecule agonists of the NFkB signaling pathway - cell viability counter screen (AID 1159515). Also: series mostly up to about 61 µM; % is scaled to controls: 0 for no effect and ±100 for the full control effect; nearly all actives have a fitted effect of over 55% in size. In short, it runs like this: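 Tox21 library compounds were tested for cytotoxicity against NFkB-bla ME-180 cells during a 5 hr exposure at 37 C. CellTiter-Glo luminescence served as the viability read-out.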
Test [5] is described as follows: qHTS assay to identify small molecule agonists of the endoplasmic reticulum stress response signaling pathway (AID 1159516; active = well fitted activation curve with a large enough effect in the signal ratio in the repeat runs, not every such curve was filed as active; the % refers to the signal ratio; also: % is scaled to controls: 0 for no effect and ±100 for the full control effect). In short, it runs like this: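 Fluorescence at 460 and 530 nm (405 nm excitation) reports beta-lactamase from an ER stress response element in HeLa cells treated 5 hr at 37 C.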
Test [6] is described as follows: qHTS assay to identify small molecule agonists of the endoplasmic reticulum stress response signaling pathway - cell viability counter screen (AID 1159517). Also: series mostly up to about 61 µM; % is scaled to controls: 0 for no effect and ±100 for the full control effect; nearly all actives have a fitted effect of over 50% in size. Summed up: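 In parallel with the ESRE reporter read, cytotoxicity was scored by CellTiter-Glo luminescence (30 min, room temperature) on HeLa ESRE-bla cells dosed for 5 hr.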
The nature of test [7]: qHTS assay to identify small molecule antagonists of the retinoid-related orphan receptor gamma (ROR-gamma) signaling pathway - cell viability counter screen (AID 1159520; active = well fitted curve in the direction sought with a large enough effect in the repeat runs; an effect the other way counts as inactive or inconclusive; also: % is scaled to controls: 0 for no effect and ±100 for the full control effect; nearly all actives have a fitted effect of over 50% in size). In short, it runs like this:
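Tet-on ROR gamma CHO cells were given compounds for 2 hr, then doxycycline hyclate at 1 uM final, and incubated 16 hr at 37 C. Viability was measured as ATP content by CellTiter-Glo luminescence.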

Test [8] deals with Nuclear receptor ROR-gamma (Homo sapiens) (UniProt P51449). Nature of the test: qHTS assay to identify small molecule antagonists of the retinoid-related orphan receptor gamma (ROR-gamma) signaling pathway (AID 1159521; active = well fitted curve in the direction sought with a large enough effect in the repeat runs; an effect the other way counts as inactive or inconclusive; also: nearly all actives have a fitted effect of over 50% in size; also: potency is read from the fitted curve at half-maximal effect;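 as to activity change, negative = inhibition: CHO cells with doxycycline inducible ROR-gamma driving an RORE luciferase reporter; top concentration of the series differs between compounds; % is scaled to controls: 0 for no effect and ±100 for the full control effect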). In short, it runs like this:
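RORγ antagonism is scored from reduced reporter luminescence in Tet-on CHO cells. Induction used 1 uM final doxycycline hyclate for 16 h at 37 C, following a 2 h compound exposure.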

Test [9] in a line: qHTS assay to identify small molecule agonists of the AP-1 signaling pathway - cell viability counter screen (AID 1159525). Also: nearly all actives have a fitted effect of over 55% in size. In short, it runs like this:
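Same-well cytotoxicity counter screen of the Tox21 10K library in ME-180 cells. The readout is ATP-dependent luminescence after 5 h compound treatment. Data are normalised to DMSO and tetra n-octyl ammonium bromide controls.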

Test [10] can be described thus: qHTS assay to identify small molecule agonists of the AP-1 signaling pathway (AID 1159526). Also: % is scaled to controls: 0 for no effect and ±100 for the full control effect.

Records with an inconclusive call do not appear. Values without a mark were called inactive. Activity calls are given as the source filed them. Unless noted, calls follow the shape of the full dose curve.

Turning to `CCCCCCCCS`, the compound was called inactive in [1], in test [2], in test [3], in test [4], in [5] and in test [6]. Besides, the result in [9] was inactive. The Potency entry in [7], in [8] and in test [10] was “inactive” throughout.

As to `CCC(C)C1N=C(C)C(C)S1` (configuration not stated), the call in test [1], in [2], in test [3], in test [4], in test [5] and in test [6] was inactive. The call in [9] was inactive. For the same compound, the Potency result in test [7], in test [8] and in test [10] was “inactive” in each case.

For `CC1=C(C)C(=O)C(CCCCC#CCCCC#CCO)=C(C)C1=O`, the call in [1], in test [2], in test [3], in test [4], in test [5] and in test [6] was inactive. The outcome in test [9] was inactive. In addition, the Potency entry in test [7] and in test [10] was “inactive” throughout. In addition, in [8], the Potency is 29.8 µM (active).

Regarding `CC(C)(C)NCC(O)COc1ccc(NC(=O)NC2CCCCC2)cc1` (configuration not stated), the outcome in test [1], in test [2], in [3], in [4], in test [5] and in test [6] was inactive. Also, the call in test [9] was inactive. Further, the Potency entry in test [7], in [8] and in test [10] was “inactive” in each case.

Consider `O=C(O)c1ccccc1-n1cc(C(=O)O)c(=O)c2cc(Nc3c(F)cc(F)cc3Cl)c(Cl)cc21`, for which the result in test [1], in [3], in test [4], in test [5], in [6] and in [9] was inactive. The Potency result in test [7], in test [8] and in test [10] was “inactive” throughout.

Regarding `Cc1ccc(NC(=O)c2ccc(CN3CCN(C)CC3)cc2)cc1Nc1nccc(-c2cccnc2)n1`, the outcome in [3], in test [4], in test [5], in test [6] and in test [9] was inactive. Moreover, the Potency result in test [7], in [8] and in test [10] was “inactive” in each case.

For `CC(=O)OCC(=O)[C@@]1(O)CC[C@H]2[C@@H]3CCC4=CC(=O)C=C[C@]4(C)[C@@]3(F)[C@@H](O)C[C@@]21C`, the result in test [1], in [2], in [3], in test [4], in [5] and in test [6] was inactive. Further, the compound was classed as inactive in [9]. The Potency result in test [7], in test [8] and in [10] was “inactive” each time.

With `CC1=CC(=C(c2ccc(N)cc2)c2ccc(N)cc2)C=CC1=N`, the values for the activity change, negative = cytotoxicity in test [1] and in [6] were -18.2% [at 5.95 µM] and -9.14% [at 6.95 µM], respectively. For the same compound, the activation in test [3] is 0.0131% [at 6.95 µM]; in test [5], -5.36% [at 6.95 µM]; in [10], -9.58% [at 6.97 µM]. In addition, in [4], the activity, negative = cytotoxic was 11% [at 6.95 µM]. In test [7], the activity, negative = cytotoxicity is -12.6% [at 8.39 µM]. Besides, the activity change, negative = inhibition in test [8] was -15.2% [at 8.39 µM]. In test [9], the viability change, negative = cytotoxic is 23.5% [at 6.97 µM].

As for `CC(=O)Oc1cccc2c1C(=O)c1c(OC(C)=O)cc(C(=O)O)cc1C2=O`, the outcome in [1], in test [2], in [3], in test [4], in [5] and in test [6] was inactive. The result in [9] was inactive. The Potency entry in test [7], in test [8] and in [10] was “inactive” in each case.

`C[C@@H](O)[C@H]1C(=O)N2C(C(=O)O)=C(S[C@@H]3CN[C@H](CNS(N)(=O)=O)C3)[C@H](C)[C@H]12`: the result in [3], in [4], in [5], in [6] and in test [9] was inactive. The Potency result in test [7], in test [8] and in test [10] was “inactive” each time.

As for `O=C(OCCCCCOC(=O)c1ccccc1)c1ccccc1`, the call in test [1], in test [2], in test [3], in [4], in test [5] and in test [6] was inactive. Moreover, in test [9], the call was inactive. Moreover, the Potency entry in test [7], in test [8] and in test [10] was “inactive” in each case.

As for `CCC(C)CCCC(C)(C)O` (configuration not stated), the call in test [1], in test [2], in test [3], in test [4], in test [5] and in test [6] was inactive. In addition, in test [9], the outcome was inactive. Further, the Potency entry in test [7], in test [8] and in [10] was “inactive” each time.

With `CCOc1ccccc1O`, the outcome in test [1], in test [2], in test [3], in [4], in test [5] and in test [6] was inactive. Further, the result in [9] was inactive. Besides, the Potency entry in [7], in [8] and in test [10] was “inactive” throughout.

For the compound `CCC1=C(C)CN(C(=O)NCCc2ccc(S(=O)(=O)NC(=O)NC3CCC(C)CC3)cc2)C1=O` (configuration not stated), the compound was classed as inactive in test [1], in test [2], in test [3], in test [4], in [5] and in test [6]. The compound was called inactive in test [9]. The Potency result in test [7], in test [8] and in test [10] was “inactive” each time.

On to `CCC(=O)O[C@]1(C(=O)COC)[C@@H](C)C[C@H]2[C@@H]3CCC4=CC(=O)C=C[C@]4(C)C3(F)[C@@H](O)C[C@@]21C` (some centres not stated), for which the compound was called inactive in [1], in test [2], in test [3], in test [4], in test [5] and in test [6]. Besides, in [9], the call was inactive. Also, the Potency result in [7], in test [8] and in test [10] was “inactive” each time.

Take `C=C(C)C(=O)OCCCCCCCCCCOC(=O)C(=C)C`: the call in test [1], in test [2], in test [3], in test [4], in [5] and in test [6] was inactive. In addition, in [9], the compound was called inactive. Moreover, the Potency entry in [7], in test [8] and in test [10] was “inactive” each time.

Regarding `CCN(CCCCOC(=O)c1ccc(OC)c(OC)c1)C(C)Cc1ccc(OC)cc1` (configuration not stated), the compound was classed as inactive in [1], in test [3], in test [4], in [5], in test [6] and in [9]. Moreover, the Potency entry in test [7], in [8] and in test [10] was “inactive” in each case.

For the compound `COc1ccnc2c1CCCCC2S(=O)c1nc2ccccc2[nH]1` (configuration not stated), the call in test [1], in test [2], in [3], in test [4], in test [5] and in test [6] was inactive. In addition, the call in test [9] was inactive. The Potency result in [7], in test [8] and in [10] was “inactive” each time.

For `NC(=O)c1cc[n+](CC2=C(C(=O)[O-])N3C(=O)[C@@H](NC(=O)Cc4cccs4)[C@H]3SC2)cc1`, the result in test [1], in [3], in [4], in test [5], in [6] and in test [9] was inactive. For the same compound, the Potency result in test [7], in test [8] and in [10] was “inactive” each time.

On to `O=C(O)c1ccccc1[N+](=O)[O-]`, for which the outcome in test [1], in test [2], in [3], in test [4], in test [5] and in test [6] was inactive. In [9], the outcome was inactive. Moreover, the Potency entry in test [7], in test [8] and in [10] was “inactive” throughout.

Take `C/C(=C\C(C)CC(C)CC(C)C)C1CC(=O)OC1=O` (configuration not stated): the compound was classed as inactive in [1], in [2], in [3], in [4], in test [5] and in [6]. The result in test [9] was inactive. Further, the Potency entry in [7], in [8] and in test [10] was “inactive” each time.

The record behind these values is PubChem BioAssay (Tox21).
